Laboratory results from article PMC11006913.
Changes are numbered by the printed parent chain.

Key:
Assay in all cases: PBM; 200 nM protein, PBS
Settings in all cases: dsDNA, one strand shown
[1] = target: HOXA4 (Homo sapiens, UniProt Q00056 201-287, W262R)
[2] = target: HOXA4 (Homo sapiens, UniProt Q00056 201-287, R217L)
[3] = target: T1, NKX2-6 (Homo sapiens, UniProt A6NCS4 118-204, R150C)
T1 sequence: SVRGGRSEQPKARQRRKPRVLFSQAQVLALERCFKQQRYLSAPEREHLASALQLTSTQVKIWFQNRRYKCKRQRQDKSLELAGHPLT

[4] = target: HOXA4 (Homo sapiens, UniProt Q00056 201-287)
[5] = target: HOXA4 (Homo sapiens, UniProt Q00056 201-287, W262F)
[6] = target: MSX2 (Homo sapiens, UniProt P35548 130-214, R199I)
[7] = target: MSX2 (Homo sapiens, UniProt P35548 130-214)
[8] = target: MSX2 (Homo sapiens, UniProt P35548 130-214, F161Y)
[9] = target: ALX3 (Homo sapiens, UniProt O95076 139-225, N203Q)
[10] = target: ALX3 (Homo sapiens, UniProt O95076 139-225)
[11] = target: ALX3 (Homo sapiens, UniProt O95076 139-225, L168Q)
[12] = target: ALX3 (Homo sapiens, UniProt O95076 139-225, L168V)
[13] = target: ALX3 (Homo sapiens, UniProt O95076 139-225, N203S)
[14] = target: HOXD13 (Homo sapiens, UniProt P35453 263-343)
[15] = target: HOXA7 (Homo sapiens, UniProt P31268 116-202)
[16] = target: HOXA7 (Homo sapiens, UniProt P31268 116-202, W177C)
[17] = target: NKX3-2 (Homo sapiens, UniProt P78367 192-278, P234S)
[18] = target: NKX3-2 (Homo sapiens, UniProt P78367 192-278)
[19] = target: HOXB6 (Homo sapiens, UniProt P17509 132-218, K202E)
[20] = target: HOXB6 (Homo sapiens, UniProt P17509 132-218)
[21] = target: HOXA2 (Homo sapiens, UniProt O43364 129-215, R185T)
[22] = target: HOXA2 (Homo sapiens, UniProt O43364 129-215, R185K)
[23] = target: HOXA2 (Homo sapiens, UniProt O43364 129-215, Y150S)
[24] = target: HOXA2 (Homo sapiens, UniProt O43364 129-215)
[25] = target: HOXD13 (Homo sapiens, UniProt P35453 263-343, T313R)
[26] = target: HOXD13 (Homo sapiens, UniProt P35453 263-343, T313A)
[27] = target: PROP1 (Homo sapiens, UniProt O75360 56-141)
[28] = target: PROP1 (Homo sapiens, UniProt O75360 56-141, R99H)
[29] = target: PROP1 (Homo sapiens, UniProt O75360 56-141, F88S)
[30] = target: VAX1 (Homo sapiens, UniProt Q5SQQ9 86-172)
[31] = target: VAX1 (Homo sapiens, UniProt Q5SQQ9 86-172, T142I)
[32] = target: VAX1 (Homo sapiens, UniProt Q5SQQ9 86-172, K157R)
[33] = target: ALX1 (Homo sapiens, UniProt Q15699 118-204)
[34] = target: CRX (Homo sapiens, UniProt O43186 26-111, E42D)
[35] = target: CRX (Homo sapiens, UniProt O43186 26-111, R41L)
[36] = target: ALX1 (Homo sapiens, UniProt Q15699 118-204, L144V)
[37] = target: ALX1 (Homo sapiens, UniProt Q15699 118-204, L144R)
[38] = target: T2, NKX2-6 (Homo sapiens, UniProt A6NCS4 118-204)
T2 sequence: T1 sequence with C33R

[39] = target: T3, NKX2-6 (Homo sapiens, UniProt A6NCS4 118-204, F151L)
T3 sequence: T1 sequence with C33R, F34L

[40] = target: HOXB9 (Homo sapiens, UniProt P17482 171-250, R186Q)
HOXB9, sequence (P17482 171-250 R186Q): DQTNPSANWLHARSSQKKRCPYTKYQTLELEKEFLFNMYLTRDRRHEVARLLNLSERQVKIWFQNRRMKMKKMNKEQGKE

HOXB6 (Homo sapiens, UniProt P17509 132-218, K202E), sequence (P17509 132-218 K202E): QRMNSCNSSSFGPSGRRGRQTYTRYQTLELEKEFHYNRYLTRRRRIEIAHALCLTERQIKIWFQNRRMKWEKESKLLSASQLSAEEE
VAX1 (Homo sapiens, UniProt Q5SQQ9 86-172, T142I), sequence (Q5SQQ9 86-172 T142I): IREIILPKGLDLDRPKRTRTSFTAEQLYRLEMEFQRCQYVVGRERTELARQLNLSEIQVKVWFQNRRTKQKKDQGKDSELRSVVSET
VAX1 (Homo sapiens, UniProt Q5SQQ9 86-172, K157R), sequence (Q5SQQ9 86-172 K157R): as the sequence (Q5SQQ9 86-172 T142I) above, with I57T, K72R counted along it
HOXA4 (Homo sapiens, UniProt Q00056 201-287), sequence (Q00056 201-287): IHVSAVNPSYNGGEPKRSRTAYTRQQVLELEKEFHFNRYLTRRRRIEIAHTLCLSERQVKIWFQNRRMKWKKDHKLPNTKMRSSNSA
HOXA4 (Homo sapiens, UniProt Q00056 201-287, W262R), sequence (Q00056 201-287 W262R): as the sequence (Q00056 201-287) above, with W62R counted along it
ALX1 (Homo sapiens, UniProt Q15699 118-204), sequence (Q15699 118-204): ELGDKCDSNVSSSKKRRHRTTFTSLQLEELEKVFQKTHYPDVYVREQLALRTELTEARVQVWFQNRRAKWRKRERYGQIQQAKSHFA
HOXA4 (Homo sapiens, UniProt Q00056 201-287, R217L), sequence (Q00056 201-287 R217L): as the sequence (Q00056 201-287) above, with R17L counted along it
VAX1 (Homo sapiens, UniProt Q5SQQ9 86-172), sequence (Q5SQQ9 86-172): as the sequence (Q5SQQ9 86-172 T142I) above, with I57T counted along it
HOXB6 (Homo sapiens, UniProt P17509 132-218), sequence (P17509 132-218): as the sequence (P17509 132-218 K202E) above, with E71K counted along it
HOXA4 (Homo sapiens, UniProt Q00056 201-287, W262F), sequence (Q00056 201-287 W262F): as the sequence (Q00056 201-287) above, with W62F counted along it
HOXA7 (Homo sapiens, UniProt P31268 116-202), sequence (P31268 116-202): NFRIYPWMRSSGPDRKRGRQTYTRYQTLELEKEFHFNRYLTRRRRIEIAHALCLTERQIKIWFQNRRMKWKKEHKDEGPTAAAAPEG
HOXA7 (Homo sapiens, UniProt P31268 116-202, W177C), sequence (P31268 116-202 W177C): as the sequence (P31268 116-202) above, with W62C counted along it
ALX1 (Homo sapiens, UniProt Q15699 118-204, L144V), sequence (Q15699 118-204 L144V): as the sequence (Q15699 118-204) above, with L27V counted along it
ALX3 (Homo sapiens, UniProt O95076 139-225), sequence (O95076 139-225): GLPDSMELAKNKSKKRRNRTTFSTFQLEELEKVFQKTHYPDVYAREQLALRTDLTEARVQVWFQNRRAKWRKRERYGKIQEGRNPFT
ALX1 (Homo sapiens, UniProt Q15699 118-204, L144R), sequence (Q15699 118-204 L144R): as the sequence (Q15699 118-204) above, with L27R counted along it
HOXD13 (Homo sapiens, UniProt P35453 263-343), sequence (P35453 263-343): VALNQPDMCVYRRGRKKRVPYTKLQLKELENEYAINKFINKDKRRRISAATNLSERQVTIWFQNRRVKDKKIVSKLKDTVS
CRX (Homo sapiens, UniProt O43186 26-111, E42D), sequence (O43186 26-111 E42D): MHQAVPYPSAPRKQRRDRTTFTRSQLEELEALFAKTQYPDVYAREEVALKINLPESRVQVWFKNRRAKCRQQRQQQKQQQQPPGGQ
PROP1 (Homo sapiens, UniProt O75360 56-141), sequence (O75360 56-141): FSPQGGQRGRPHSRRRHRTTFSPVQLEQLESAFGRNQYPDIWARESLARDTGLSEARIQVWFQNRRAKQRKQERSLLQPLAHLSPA
MSX2 (Homo sapiens, UniProt P35548 130-214), sequence (P35548 130-214): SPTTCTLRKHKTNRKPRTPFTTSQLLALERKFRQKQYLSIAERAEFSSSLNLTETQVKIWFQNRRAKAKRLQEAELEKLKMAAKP
ALX3 (Homo sapiens, UniProt O95076 139-225, L168V), sequence (O95076 139-225 L168V): as the sequence (O95076 139-225) above, with L30V counted along it
HOXD13 (Homo sapiens, UniProt P35453 263-343, T313R), sequence (P35453 263-343 T313R): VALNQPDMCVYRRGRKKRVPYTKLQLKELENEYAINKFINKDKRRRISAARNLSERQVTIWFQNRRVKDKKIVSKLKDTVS
HOXD13 (Homo sapiens, UniProt P35453 263-343, T313A), sequence (P35453 263-343 T313A): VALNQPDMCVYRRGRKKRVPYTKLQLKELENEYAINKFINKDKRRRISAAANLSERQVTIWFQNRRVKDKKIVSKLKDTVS
MSX2 (Homo sapiens, UniProt P35548 130-214, R199I), sequence (P35548 130-214 R199I): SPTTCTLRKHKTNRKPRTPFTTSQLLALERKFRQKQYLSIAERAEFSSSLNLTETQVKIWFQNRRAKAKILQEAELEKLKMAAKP
PROP1 (Homo sapiens, UniProt O75360 56-141, R99H), sequence (O75360 56-141 R99H): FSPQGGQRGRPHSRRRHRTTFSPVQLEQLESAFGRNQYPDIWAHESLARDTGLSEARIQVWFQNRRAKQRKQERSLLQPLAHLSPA
CRX (Homo sapiens, UniProt O43186 26-111, R41L), sequence (O43186 26-111 R41L): as the sequence (O43186 26-111 E42D) above, with R16L, D17E counted along it
HOXA2 (Homo sapiens, UniProt O43364 129-215, R185K), sequence (O43364 129-215 R185K): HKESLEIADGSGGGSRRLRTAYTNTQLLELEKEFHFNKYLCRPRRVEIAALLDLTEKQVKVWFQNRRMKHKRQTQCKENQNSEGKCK
HOXA2 (Homo sapiens, UniProt O43364 129-215, Y150S), sequence (O43364 129-215 Y150S): as the sequence (O43364 129-215 R185K) above, with Y22S, K57R counted along it
ALX3 (Homo sapiens, UniProt O95076 139-225, L168Q), sequence (O95076 139-225 L168Q): as the sequence (O95076 139-225) above, with L30Q counted along it
NKX3-2 (Homo sapiens, UniProt P78367 192-278, P234S), sequence (P78367 192-278 P234S): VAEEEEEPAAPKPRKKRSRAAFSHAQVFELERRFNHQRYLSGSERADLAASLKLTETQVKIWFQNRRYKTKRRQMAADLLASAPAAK
PROP1 (Homo sapiens, UniProt O75360 56-141, F88S), sequence (O75360 56-141 F88S): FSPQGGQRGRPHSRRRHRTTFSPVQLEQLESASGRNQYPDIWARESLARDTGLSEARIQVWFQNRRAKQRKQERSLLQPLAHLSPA
ALX3 (Homo sapiens, UniProt O95076 139-225, N203S), sequence (O95076 139-225 N203S): as the sequence (O95076 139-225) above, with N65S counted along it
NKX3-2 (Homo sapiens, UniProt P78367 192-278), sequence (P78367 192-278): as the sequence (P78367 192-278 P234S) above, with S43P counted along it
ALX3 (Homo sapiens, UniProt O95076 139-225, N203Q), sequence (O95076 139-225 N203Q): as the sequence (O95076 139-225) above, with N65Q counted along it
HOXA2 (Homo sapiens, UniProt O43364 129-215), sequence (O43364 129-215): as the sequence (O43364 129-215 R185K) above, with K57R counted along it
MSX2 (Homo sapiens, UniProt P35548 130-214, F161Y), sequence (P35548 130-214 F161Y): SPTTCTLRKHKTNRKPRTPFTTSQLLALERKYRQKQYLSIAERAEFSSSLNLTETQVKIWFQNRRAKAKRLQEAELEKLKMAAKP
HOXA2 (Homo sapiens, UniProt O43364 129-215, R185T), sequence (O43364 129-215 R185T): as the sequence (O43364 129-215 R185K) above, with K57T counted along it

For AGGGACGG, the binding signal [1] was 9.81 upbm affinity estimate (log intensity, higher = more binding, comparable within an allelic series), the binding signal [2] was 9.83 upbm affinity estimate (log intensity, higher = more binding, comparable within an allelic series) and the binding signal [3] was 9.6 upbm affinity estimate (log intensity, higher = more binding, comparable within an allelic series). The binding signal [4] was 9.78 upbm affinity estimate (log intensity, higher = more binding, comparable within an allelic series) and the binding signal [5] was 9.93 upbm affinity estimate (log intensity, higher = more binding, comparable within an allelic series).

AGGGCGGG was tested, and the binding signal [1] was 9.85 upbm affinity estimate (log intensity, higher = more binding, comparable within an allelic series), the binding signal [2] was 9.99 upbm affinity estimate (log intensity, higher = more binding, comparable within an allelic series) and the binding signal [6] was 9.58 upbm affinity estimate (log intensity, higher = more binding, comparable within an allelic series). The binding signal [4] was 10 upbm affinity estimate (log intensity, higher = more binding, comparable within an allelic series), the binding signal [7] was 9.55 upbm affinity estimate (log intensity, higher = more binding, comparable within an allelic series) and the binding signal [8] was 9.62 upbm affinity estimate (log intensity, higher = more binding, comparable within an allelic series). The binding signal [5] was 10.1 upbm affinity estimate (log intensity, higher = more binding, comparable within an allelic series).

CGAGGGCG was tested, and the binding signal [1] was 9.7 upbm affinity estimate (log intensity, higher = more binding, comparable within an allelic series), the binding signal [2] was 9.75 upbm affinity estimate (log intensity, higher = more binding, comparable within an allelic series) and the binding signal [9] was 7.74 upbm affinity estimate (log intensity, higher = more binding, comparable within an allelic series). The binding signal [4] was 9.8 upbm affinity estimate (log intensity, higher = more binding, comparable within an allelic series), the binding signal [10] was 7.69 upbm affinity estimate (log intensity, higher = more binding, comparable within an allelic series) and the binding signal [11] was 7.78 upbm affinity estimate (log intensity, higher = more binding, comparable within an allelic series). For the same sequence, the binding signal [12] was 7.76 upbm affinity estimate (log intensity, higher = more binding, comparable within an allelic series), the binding signal [5] was 9.89 upbm affinity estimate (log intensity, higher = more binding, comparable within an allelic series) and the binding signal [13] was 7.73 upbm affinity estimate (log intensity, higher = more binding, comparable within an allelic series).

GAGTAATA was tested, and the binding signal [14] was 10.9 upbm affinity estimate (log intensity, higher = more binding, comparable within an allelic series).

With AGCAGCCC the binding signal [15] was 8.64 upbm affinity estimate (log intensity, higher = more binding, comparable within an allelic series) and the binding signal [16] was 8.34 upbm affinity estimate (log intensity, higher = more binding, comparable within an allelic series).

For CAAGCTCG, the binding signal [15] was 8.21 upbm affinity estimate (log intensity, higher = more binding, comparable within an allelic series), the binding signal [16] was 8.29 upbm affinity estimate (log intensity, higher = more binding, comparable within an allelic series) and the binding signal [17] was 10.3 upbm affinity estimate (log intensity, higher = more binding, comparable within an allelic series). The binding signal [18] was 10.3 upbm affinity estimate (log intensity, higher = more binding, comparable within an allelic series).

For TAAGATGA, the binding signal [19] was 9.54 upbm affinity estimate (log intensity, higher = more binding, comparable within an allelic series) and the binding signal [20] was 10.1 upbm affinity estimate (log intensity, higher = more binding, comparable within an allelic series).

With CCAGTCGG the binding signal [21] was 7.11 upbm affinity estimate (log intensity, higher = more binding, comparable within an allelic series), the binding signal [22] was 10.4 upbm affinity estimate (log intensity, higher = more binding, comparable within an allelic series) and the binding signal [23] was 10.4 upbm affinity estimate (log intensity, higher = more binding, comparable within an allelic series). The binding signal [24] was 7.25 upbm affinity estimate (log intensity, higher = more binding, comparable within an allelic series).

In the case of CCGGGAGC, the binding signal [3] is reported as 9.24 upbm affinity estimate (log intensity, higher = more binding, comparable within an allelic series).

For ATTTACGA, the binding signal [25] was 10.9 upbm affinity estimate (log intensity, higher = more binding, comparable within an allelic series), the binding signal [14] was 12 upbm affinity estimate (log intensity, higher = more binding, comparable within an allelic series) and the binding signal [26] was 11.8 upbm affinity estimate (log intensity, higher = more binding, comparable within an allelic series).

With TAATTTAA the binding signal [27] was 11 upbm affinity estimate (log intensity, higher = more binding, comparable within an allelic series), the binding signal [28] was 10.6 upbm affinity estimate (log intensity, higher = more binding, comparable within an allelic series) and the binding signal [29] was 7.76 upbm affinity estimate (log intensity, higher = more binding, comparable within an allelic series).

CCGGCTAG was tested, and the binding signal [30] was 6.74 upbm affinity estimate (log intensity, higher = more binding, comparable within an allelic series), the binding signal [31] was 6.97 upbm affinity estimate (log intensity, higher = more binding, comparable within an allelic series) and the binding signal [32] was 6.86 upbm affinity estimate (log intensity, higher = more binding, comparable within an allelic series).

With AATCACTG the binding signal [30] was 9.43 upbm affinity estimate (log intensity, higher = more binding, comparable within an allelic series), the binding signal [31] was 9.21 upbm affinity estimate (log intensity, higher = more binding, comparable within an allelic series) and the binding signal [32] was 9.33 upbm affinity estimate (log intensity, higher = more binding, comparable within an allelic series).

For CCAGTGGG, the binding signal [33] was 6.33 upbm affinity estimate (log intensity, higher = more binding, comparable within an allelic series).

CAGACGGC was tested, and the binding signal [33] was 6.59 upbm affinity estimate (log intensity, higher = more binding, comparable within an allelic series).

For ATATAACG, the binding signal [20] was 10.7 upbm affinity estimate (log intensity, higher = more binding, comparable within an allelic series).

With CCCCCCAC the binding signal [19] was 8.84 upbm affinity estimate (log intensity, higher = more binding, comparable within an allelic series) and the binding signal [20] was 8.7 upbm affinity estimate (log intensity, higher = more binding, comparable within an allelic series).

With GAGGGTCC the binding signal [19] was 8.91 upbm affinity estimate (log intensity, higher = more binding, comparable within an allelic series) and the binding signal [20] was 8.74 upbm affinity estimate (log intensity, higher = more binding, comparable within an allelic series).

AGATTAAA was tested, and the binding signal [34] was 12.7 upbm affinity estimate (log intensity, higher = more binding, comparable within an allelic series) and the binding signal [35] was 12.5 upbm affinity estimate (log intensity, higher = more binding, comparable within an allelic series).

With CCGGGTAC the binding signal [36] was 6.43 upbm affinity estimate (log intensity, higher = more binding, comparable within an allelic series), the binding signal [37] was 6.2 upbm affinity estimate (log intensity, higher = more binding, comparable within an allelic series) and the binding signal [33] was 6.38 upbm affinity estimate (log intensity, higher = more binding, comparable within an allelic series).

With CCCAGGTC the binding signal [36] was 6.5 upbm affinity estimate (log intensity, higher = more binding, comparable within an allelic series), the binding signal [37] was 6.45 upbm affinity estimate (log intensity, higher = more binding, comparable within an allelic series) and the binding signal [33] was 6.46 upbm affinity estimate (log intensity, higher = more binding, comparable within an allelic series).

With CCTCTCCA the binding signal [38] was 11.5 upbm affinity estimate (log intensity, higher = more binding, comparable within an allelic series) and the binding signal [39] was 9.51 upbm affinity estimate (log intensity, higher = more binding, comparable within an allelic series).

For CCTCCCAG, the binding signal [30] was 7.07 upbm affinity estimate (log intensity, higher = more binding, comparable within an allelic series), the binding signal [31] was 7.13 upbm affinity estimate (log intensity, higher = more binding, comparable within an allelic series) and the binding signal [32] was 6.95 upbm affinity estimate (log intensity, higher = more binding, comparable within an allelic series).

In the case of ATTTAATA, the binding signal [40] is reported as 11.4 upbm affinity estimate (log intensity, higher = more binding, comparable within an allelic series).

For TTATACAA, the binding signal [10] was 9.71 upbm affinity estimate (log intensity, higher = more binding, comparable within an allelic series).
